Experimental findings from PubChem BioAssay are described below.

A short description of test [1]: small molecules captured by biotinylated probe aFSTL3 – biochemical, small-molecule microarray, fluorescence 635/667, stem cell growth factor project, primary screen (AID 1064).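 Also: measures binding of the biotinylated anti-FSTL3 antibody to printed compounds.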 The note with it: higher = more signal.
Test [2] in a line: binders from COS7 lysate, DM2A8 probe, primary screen, torsin A project, cell lysate, small-molecule microarray, fluorescence 635/667 (AID 1065). The note with it: higher = more signal, COS7 lysate expressing mutant human TOR1A.
Test [3] can be described thus: small molecules captured by biotinylated probe aFGF2 – biochemical, small-molecule microarray, fluorescence 635/667, stem cell growth factor project, primary screen (AID 1067).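 Also: measures binding of biotinylated aFGF2 protein to printed compounds on slides; z-score merges feature fluorescence and signal-to-noise across triplicate slides.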 As to conditions: higher = more signal.
The nature of test [4]: small molecules captured by biotinylated probe aFGF10 – biochemical, small-molecule microarray, fluorescence 635/667, stem cell growth factor project, primary screen (AID 1071).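 Also: score merges 667 nm spot intensity and signal to noise from triplicate slides.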 The note with it: higher = more signal.
In test [5] the target is Neurogenic locus notch homolog protein 2 (Homo sapiens) (UniProt Q04721). The experiment in a line: small molecules binding Notch2 protein – biochemical, small-molecule microarray, 635 nm fluorescence, stem cell growth factors, primary screen (AID 1073). As to conditions: higher = more signal.
Neurogenic locus notch homolog protein 2 (Homo sapiens), sequence (Q04721 whole entry, looked up, canonical isoform): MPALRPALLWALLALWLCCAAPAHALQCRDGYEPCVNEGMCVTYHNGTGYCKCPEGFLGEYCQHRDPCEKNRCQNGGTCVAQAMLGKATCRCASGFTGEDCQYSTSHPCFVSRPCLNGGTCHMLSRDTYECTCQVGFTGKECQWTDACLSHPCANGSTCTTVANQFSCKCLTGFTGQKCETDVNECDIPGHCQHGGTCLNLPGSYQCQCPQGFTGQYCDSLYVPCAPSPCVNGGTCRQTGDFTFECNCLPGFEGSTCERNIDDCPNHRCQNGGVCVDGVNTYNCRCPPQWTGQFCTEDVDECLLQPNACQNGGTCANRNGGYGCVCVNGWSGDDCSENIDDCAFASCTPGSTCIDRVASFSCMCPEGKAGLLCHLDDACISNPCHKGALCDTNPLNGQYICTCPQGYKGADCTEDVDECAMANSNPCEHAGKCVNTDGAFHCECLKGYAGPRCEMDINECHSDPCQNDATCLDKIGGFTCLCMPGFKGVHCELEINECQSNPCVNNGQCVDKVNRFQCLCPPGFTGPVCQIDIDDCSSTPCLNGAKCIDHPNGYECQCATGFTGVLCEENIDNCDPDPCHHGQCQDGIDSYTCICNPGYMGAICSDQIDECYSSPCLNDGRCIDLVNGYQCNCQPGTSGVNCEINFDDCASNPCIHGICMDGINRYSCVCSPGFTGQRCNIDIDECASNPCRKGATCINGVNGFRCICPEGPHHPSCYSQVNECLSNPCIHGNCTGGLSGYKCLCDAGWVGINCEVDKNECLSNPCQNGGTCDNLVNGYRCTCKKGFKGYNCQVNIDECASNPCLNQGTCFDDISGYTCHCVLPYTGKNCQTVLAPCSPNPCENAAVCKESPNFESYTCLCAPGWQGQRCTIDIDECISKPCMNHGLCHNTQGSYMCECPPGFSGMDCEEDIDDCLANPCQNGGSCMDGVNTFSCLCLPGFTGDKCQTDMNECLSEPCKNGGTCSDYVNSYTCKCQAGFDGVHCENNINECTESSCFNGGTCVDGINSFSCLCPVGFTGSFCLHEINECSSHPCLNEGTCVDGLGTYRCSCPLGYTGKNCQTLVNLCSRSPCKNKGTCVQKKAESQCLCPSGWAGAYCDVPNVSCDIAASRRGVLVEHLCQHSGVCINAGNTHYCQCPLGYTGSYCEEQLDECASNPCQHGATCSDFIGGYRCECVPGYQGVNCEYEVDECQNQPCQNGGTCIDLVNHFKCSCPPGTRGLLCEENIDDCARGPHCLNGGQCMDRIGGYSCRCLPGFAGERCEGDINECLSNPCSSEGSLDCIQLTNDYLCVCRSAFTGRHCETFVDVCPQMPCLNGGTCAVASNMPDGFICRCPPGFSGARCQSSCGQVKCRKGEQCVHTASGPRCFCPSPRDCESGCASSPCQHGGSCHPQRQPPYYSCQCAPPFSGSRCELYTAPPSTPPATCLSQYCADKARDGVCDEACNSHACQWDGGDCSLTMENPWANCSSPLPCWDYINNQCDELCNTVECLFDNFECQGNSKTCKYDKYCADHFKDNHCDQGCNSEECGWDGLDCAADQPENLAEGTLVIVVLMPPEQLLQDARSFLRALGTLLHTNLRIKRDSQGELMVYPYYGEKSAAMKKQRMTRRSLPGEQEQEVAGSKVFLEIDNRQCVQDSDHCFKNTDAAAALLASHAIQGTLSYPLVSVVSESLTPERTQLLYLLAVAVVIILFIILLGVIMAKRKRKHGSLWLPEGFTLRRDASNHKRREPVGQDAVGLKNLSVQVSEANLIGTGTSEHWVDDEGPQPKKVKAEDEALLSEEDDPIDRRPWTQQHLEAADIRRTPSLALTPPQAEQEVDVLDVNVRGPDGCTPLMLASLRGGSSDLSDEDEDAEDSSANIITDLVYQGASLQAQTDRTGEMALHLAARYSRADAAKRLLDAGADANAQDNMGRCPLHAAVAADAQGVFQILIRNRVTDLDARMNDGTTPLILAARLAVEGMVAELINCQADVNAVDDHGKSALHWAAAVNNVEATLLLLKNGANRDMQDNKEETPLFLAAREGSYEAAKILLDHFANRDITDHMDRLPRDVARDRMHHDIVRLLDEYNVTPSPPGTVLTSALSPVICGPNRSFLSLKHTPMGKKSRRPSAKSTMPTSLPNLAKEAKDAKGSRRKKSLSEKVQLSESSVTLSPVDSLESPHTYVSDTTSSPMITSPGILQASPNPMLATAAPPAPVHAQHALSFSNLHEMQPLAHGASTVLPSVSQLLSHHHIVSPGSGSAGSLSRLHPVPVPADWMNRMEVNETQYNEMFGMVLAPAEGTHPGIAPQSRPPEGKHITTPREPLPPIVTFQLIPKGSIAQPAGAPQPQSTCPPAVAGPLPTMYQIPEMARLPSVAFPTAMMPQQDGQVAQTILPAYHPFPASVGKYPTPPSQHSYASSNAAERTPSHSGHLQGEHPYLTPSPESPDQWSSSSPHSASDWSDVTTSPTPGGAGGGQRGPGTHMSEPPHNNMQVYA
For test [6], the target named is Pro-neuregulin-1, membrane-bound isoform (Homo sapiens) (UniProt Q02297). The experiment in a line: small molecules binding neuregulin-1 protein – biochemical, small-molecule microarray, fluorescence 635/667, psychiatric disease protein project, primary screen (AID 1075).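 Also: score combines 667 nm spot fluorescence with signal to noise.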 The note with it: NRG1 binding, 635 nm fluorescence, higher = more signal.
Pro-neuregulin-1, membrane-bound isoform (Homo sapiens), sequence (Q02297 whole entry, looked up, the tested form may be a part, canonical isoform): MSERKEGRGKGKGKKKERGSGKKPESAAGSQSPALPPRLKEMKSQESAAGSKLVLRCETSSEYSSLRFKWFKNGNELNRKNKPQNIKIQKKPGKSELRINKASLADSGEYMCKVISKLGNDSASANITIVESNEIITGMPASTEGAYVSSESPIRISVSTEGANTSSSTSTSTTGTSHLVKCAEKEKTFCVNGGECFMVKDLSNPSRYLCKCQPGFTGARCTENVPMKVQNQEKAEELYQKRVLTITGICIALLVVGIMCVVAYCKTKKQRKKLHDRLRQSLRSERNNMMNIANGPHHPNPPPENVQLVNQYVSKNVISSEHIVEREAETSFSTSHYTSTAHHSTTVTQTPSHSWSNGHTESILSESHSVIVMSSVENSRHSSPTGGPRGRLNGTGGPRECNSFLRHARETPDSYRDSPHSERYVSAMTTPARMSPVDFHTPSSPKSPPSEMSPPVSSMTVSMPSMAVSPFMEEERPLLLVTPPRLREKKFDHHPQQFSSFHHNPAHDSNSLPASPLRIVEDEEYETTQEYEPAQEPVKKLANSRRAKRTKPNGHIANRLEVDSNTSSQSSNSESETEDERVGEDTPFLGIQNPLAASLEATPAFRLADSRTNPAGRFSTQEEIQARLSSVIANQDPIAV
The test system of test [7] is Neuregulin-1 EGF-like domain. The experiment in a line: small molecules binding NRG1 EGF domain – biochemical, small-molecule microarray, 635 nm fluorescence, primary screen (AID 1081).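 Also: binding of the protein to compounds printed on small-molecule microarray slides.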 The note with it: higher = more signal.
Test [8] is described as follows: FRG1 expression reporter modulators in myotubes – cell-based, C2C12 myotubes, firefly/Renilla luciferase, luminescence, FRG1 inhibition for FSHD, primary screen (AID 1084). The note with it: FRG1 promoter luciferase, higher = more signal, called active from +8 up or from −8 down.
Test [9] can be described thus: small molecules captured by biotinylated probe aFST – biochemical, small-molecule microarray, fluorescence 635/667, stem cell growth factor project, primary screen (AID 1086).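 Also: score merges 667 nm fluorescence with signal-to-noise of each printed compound spot.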 The note with it: higher = more signal.
A short description of test [10]: binders of probe aHhip on microarray, primary screen, stem cell growth factor project, biochemical, small-molecule microarray, fluorescence 635/667 (AID 1087).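 Also: score merges spot fluorescence at 667nm with spot signal to noise ratio.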 As to conditions: higher = more signal.

Calls of active or inactive are those of the source.

In the case of `[N-]=[N+]=Nc1ccccc1C[C@]1(C(=O)NCCN2CCOCC2)COC(c2ccc(OCCCO)cc2)=N1`, the composite z-score in test [1] is 0.295; in test [2] it was 1.26; in test [3] it was -0.27; in test [4] it was -0.0786; in test [5], 0.722; in test [6], 1.55. Further, the values for the composite z-score in [7], in test [9] and in test [10] were 1.39, 0.143 and -0.0994, respectively. Also, in test [8], the z-score is 0.706 (inactive).
For `CCCCC[C@H]1OC[C@@]23C=C(Br)[C@@H](CC12)[C@@]1(CO1)C3=O` (stereo not given in full), the composite z-score is -0.41 in [1]; 0.878 in test [2]; -0.2 in test [3]; -0.112 in test [4]; -0.308 in test [5]; -0.556 in test [6]. In addition, the composite z-score is -0.497 in test [7], -0.252 in [9] and -0.132 in test [10]. Moreover, the z-score in test [8] was 0.201 (inactive).
Take `COCCOC(=O)N1C(=O)[C@@]2(c3cc(C#CC4=CCCCC4)ccc31)[C@H](c1ccccc1OCCO)N1[C@H](c3ccccc3)[C@H](c3ccccc3)OC(=O)[C@H]1[C@@H]2C(=O)N1CCN(c2ncccn2)CC1`: the composite z-score is -0.463 in test [1]; 0.434 in [2]; -0.0536 in test [3]; 0.538 in [4]; 1.07 in [5]; 0.373 in test [6]. Further, the composite z-score in test [7] was 1.13; in [9] it was 0.469; in [10], -0.321. Besides, the z-score in [8] was -0.624 (inactive).
Turning to `C=CC[C@@]1(C(=O)NCCCOC)N=C(c2ccc(OCCCO)cc2)O[C@@H]1c1ccccc1`, the composite z-score in test [1] was 0.513; in test [2], 1.09; in [3], 0.0679; in test [4], -0.562; in test [5], -0.0215; in test [6] it was 1.84. The composite z-score in test [7] turned out to be 1.15; in [9], 0.74; in [10], 0.712. Further, the z-score in test [8] is -1.24 (inactive).
For `COCCCNC(=O)[C@@H]1c2ccccc2C(=O)N(C(C)C)[C@H]1c1ccc(CO)cc1`, the composite z-score in test [1] was 0.312; in test [2], 0.355; in [3], -0.051; in test [4] it was -0.373; in [5] it was 0.0446; in test [6], 0.576. Besides, the results for the composite z-score in test [7], in test [9] and in test [10] were 0.763, 0.0241 and -0.249, respectively. In [8], the z-score was -0.215 (inactive).
On to `CCCCC(CC)C(O)C1C=CC2C(=O)N(c3ccccc3)C(=O)C2N1Nc1ccc(C#N)cc1` (stereo not given), for which the composite z-score in test [1] was found to be 0.883; in [2] it was 0.468; in test [3] it was 0.332; in test [4], 1; in test [5], 1.59; in test [6] it was 0.893. Also, the composite z-score in test [7] was 1.31; in [9], 1.66; in test [10], -0.183. Also, the z-score in test [8] is -0.257 (inactive).
Take `CC(c1ccccc1)C(O)C1C=CC2C(=O)N(C)C(=O)C2N1Nc1ccccc1` (stereo not given): the composite z-score in [1] is 0.799; in test [2], -0.146; in test [3], 0.362; in test [4] it was 0.796; in test [5] it was 1.63; in [6], 1.43. Further, the results for the composite z-score in test [7], in [9] and in test [10] were 1.25, 0.814 and 0.0578, respectively. In [8], the z-score was 0.796 (inactive).
`OCCCC1=CC(c2ccc(CN3CCCC3)cc2)N(Cc2cc3c(cc2Br)OCO3)CC1` (stereo not given): the composite z-score in [1] was 0.492; in [2], 0.52; in [3], -0.135; in test [4] it was -0.373; in test [5], -0.108; in test [6], -0.384. In addition, the composite z-score in [7] is 0.748; in test [9] it was 0.47; in test [10], -0.0237. In addition, the z-score in test [8] is -0.0594 (inactive).
Turning to `COCCOC(=O)N1C(=O)[C@@]2(c3cc(C#CCCO)ccc31)[C@H](C(=O)Nc1nc3ccccc3s1)[C@H]1C(=O)O[C@H](c3ccccc3)[C@H](c3ccccc3)N1[C@@H]2c1ccc(O)cc1`, the composite z-score in test [1] is -0.223; in test [2], 0.9; in test [3], -0.0403; in test [4], 0.83; in test [5] it was 1.53; in test [6], 1.07. Further, the composite z-score was found to be 0.72 in test [7], 0.346 in test [9] and 0.0505 in test [10]. In addition, the z-score in test [8] is -0.948 (inactive).
With `O[C@@H](Cc1ccccc1)[C@@H](/C=C/C1CC1)N(CC#Cc1ccccc1)Cc1ccccc1Br`, the composite z-score in test [1] is 1.53; in [2] it was -0.614; in [3] it was -0.157; in test [4], -0.763; in test [5], -0.836; in test [6], -0.0422. Moreover, the composite z-score in test [7] was -0.0401; in test [9] it was -0.221; in [10], -0.19. In addition, the z-score in test [8] is -0.507 (inactive).
For `C=C[C@@H](CO)N(Cc1ccc(OC)cc1)S(=O)(=O)c1ccc(Br)cc1`, the composite z-score in test [1] was -0.142; in [2], 0.368; in test [3] it was -0.13; in test [4], 0.332; in test [5], -0.185; in test [6], 0.0749. Further, the composite z-score in [7] is 0.996; in test [9], -0.446; in [10], -0.134. Besides, the z-score in test [8] was -4.18 (inactive).
